# Active and inactive are the calls of the source. Rule for the calls: active = hit-call score of the fitted dose curve at least 0.9, where 1 is the maximum; inactive = score below 0.9.
# Experiment: Tanguay_ZF_120hpf_AXIS: Oregon State University Tanguay Lab 120 Hour Post-fertilization zebrafish Assay for Axial Malformation (AID 2284398)
# Method in brief: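 Scoring was binary (present or absent) for body-axis defects, judged by brightfield imaging at 120 hpf in surviving larvae. Exposure was static at 28C from 6 hpf in chorion-free 5D wild-type embryos, with 0.64% DMSO vehicle.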
SMILES,AC50,outcome
CN(CCO)S(=O)(=O)C(F)(F)C(F)(F)C(F)(F)C(F)(F)C(F)(F)C(F)(F)C(F)(F)C(F)(F)F,29.6 µM (active),–
O=P(O)(O)CCC(F)(F)C(F)(F)C(F)(F)C(F)(F)C(F)(F)C(F)(F)C(F)(F)C(F)(F)F,–,inactive
O=C(O)CCC(F)(F)C(F)(F)C(F)(F)C(F)(F)C(F)(F)F,–,inactive
O=P(O)(O)CCC(F)(F)C(F)(F)C(F)(F)C(F)(F)C(F)(F)C(F)(F)F,–,inactive
C=CC(=O)OCCC(F)(F)C(F)(F)C(F)(F)C(F)(F)C(F)(F)C(F)(F)C(F)(F)C(F)(F)F,–,inactive
O=C(CC(=O)C(F)(F)C(F)(F)C(F)(F)F)c1cccs1,–,inactive
O=C(O)C(F)(F)OC(F)(F)C(F)(F)OC(F)(F)C(F)(F)OC(F)(F)C(F)(F)C(F)(F)C(F)(F)F,–,inactive
OCC(F)(F)C(F)(F)C(F)(F)C(F)(F)C(F)(F)C(F)(F)C(F)(F)C(F)(F)C(F)(F)C(F)(F)C(F)(F)F,–,inactive

# Experiment: Tanguay_ZF_120hpf_MORT: Oregon State University Tanguay Lab 120 Hour Post-fertilization zebrafish Assay for Mortality (AID 2284399)
# Method in brief: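 Mortality, recorded present/absent via brightfield imaging at 24 and 120 hpf, in 5D zebrafish embryos exposed statically from 6 hpf after pronase chorion removal. Exposure at 28C, 0.64% DMSO vehicle, DMSO baseline.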
SMILES,outcome,AC50
CN(CCO)S(=O)(=O)C(F)(F)C(F)(F)C(F)(F)C(F)(F)C(F)(F)C(F)(F)C(F)(F)C(F)(F)F,inactive,–
O=P(O)(O)CCC(F)(F)C(F)(F)C(F)(F)C(F)(F)C(F)(F)C(F)(F)C(F)(F)C(F)(F)F,inactive,–
O=C(O)CCC(F)(F)C(F)(F)C(F)(F)C(F)(F)C(F)(F)F,inactive,–
O=P(O)(O)CCC(F)(F)C(F)(F)C(F)(F)C(F)(F)C(F)(F)C(F)(F)F,inactive,–
C=CC(=O)OCCC(F)(F)C(F)(F)C(F)(F)C(F)(F)C(F)(F)C(F)(F)C(F)(F)C(F)(F)F,inactive,–
O=C(CC(=O)C(F)(F)C(F)(F)C(F)(F)F)c1cccs1,inactive,–
O=C(O)C(F)(F)OC(F)(F)C(F)(F)OC(F)(F)C(F)(F)OC(F)(F)C(F)(F)C(F)(F)C(F)(F)F,–,51.1 µM (active)
OCC(F)(F)C(F)(F)C(F)(F)C(F)(F)C(F)(F)C(F)(F)C(F)(F)C(F)(F)C(F)(F)C(F)(F)C(F)(F)F,inactive,–

# Experiment: Tanguay_ZF_120hpf_EDEM: Oregon State University Tanguay Lab 120 Hour Post-fertilization zebrafish Assay for Edema Malformation (AID 2284400)
# Method in brief: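 Edema recorded as a binary endpoint under brightfield at 120 hpf, excluding embryos that died. Exposure was static, sealed, 28C, from 6 hpf in dechorionated wild-type larvae, final DMSO 0.64%, DMSO as baseline.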
SMILES,AC50,outcome
CN(CCO)S(=O)(=O)C(F)(F)C(F)(F)C(F)(F)C(F)(F)C(F)(F)C(F)(F)C(F)(F)C(F)(F)F,29.6 µM (active),–
O=P(O)(O)CCC(F)(F)C(F)(F)C(F)(F)C(F)(F)C(F)(F)C(F)(F)C(F)(F)C(F)(F)F,–,inactive
O=C(O)CCC(F)(F)C(F)(F)C(F)(F)C(F)(F)C(F)(F)F,–,inactive
O=P(O)(O)CCC(F)(F)C(F)(F)C(F)(F)C(F)(F)C(F)(F)C(F)(F)F,–,inactive
C=CC(=O)OCCC(F)(F)C(F)(F)C(F)(F)C(F)(F)C(F)(F)C(F)(F)C(F)(F)C(F)(F)F,–,inactive
O=C(CC(=O)C(F)(F)C(F)(F)C(F)(F)F)c1cccs1,65.8 µM (active),–
O=C(O)C(F)(F)OC(F)(F)C(F)(F)OC(F)(F)C(F)(F)OC(F)(F)C(F)(F)C(F)(F)C(F)(F)F,–,inactive
OCC(F)(F)C(F)(F)C(F)(F)C(F)(F)C(F)(F)C(F)(F)C(F)(F)C(F)(F)C(F)(F)C(F)(F)C(F)(F)F,–,inactive

# From PubChem BioAssay (EPA / NIEHS)
